Only some compounds are listed: those with a hit (about 19% of all), similar ones and a draw of the others.
HT1080-NT tox – kills 2HG-producing HT-1080-NT fibrosarcoma cells | HT-1080-NT fibrosarcoma viability, CellTiter-Glo ATP luminescence, 48 h | Potency, µM (series often up to 46.1 µM), without a hit: at the highest dose activity, negative = less viability, usual class: cytotoxic | hit rate 1.6% among 360,000;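 also: NT is the 2HG producing partner of a matched IDH1 knockdown line; potency is read from the fitted curve at half-maximal effect; 0% = DMSO-treated cells and -100% = media-only wells without cells; nearly all actives have a fitted effect of over 55% in size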
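750 cells/well, RPMI + 5% FBS; 2 h settle, compound pin-transfer, 48 h at 37 degrees C. CellTiter-Glo 10 min RT, luminescence. Normalized to DMSO and media-only wells.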
HT1080 IDH1KD tx – kills HT-1080 cells with IDH1 knockdown | HT-1080 IDH1 knockdown viability, ATP luminescence, 48 h | Potency, µM (titrated, usually from 46.1 µM), inactives show at the highest dose activity, negative = toxicity, most hits filed as cytotoxic | hit rate 2% among 360,000;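 also: potency is read from the fitted curve at half-maximal effect; 0% = DMSO wells and -100% = cell-free medium wells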
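IDH1KD HT-1080 cells, 750/well, RPMI + 5% FBS; compound pinned after 2 h settling; 48 h, 37 °C; CellTiter-Glo luminescence; % activity normalised to DMSO and no-cell wells; curves fitted, classed by r2 and efficacy.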
IL1B secr inh – blocks inflammasome-driven IL-1 beta release. hit rate 4.7% among 360,000. activity change, % at 57.5 µM. THP-1 LPS/ATP IL-1B secretion, AlphaLISA, 16 h; hits give low values; in the data active = activity change below about -50%; inconclusive = mostly about -30% to -49%
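THP-1 cells pretreated 1 hr with compounds (up to 57.5 uM final), then stimulated with LPS (250 ng/mL final) plus ATP (1.25 mM final); secreted IL-1B measured by AlphaLISA after 16 hr, decreased signal indicating inhibition.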
DT40 TDP1 CPT – growth inhibition of DT40 Tdp1-/-;hTDP1 cells with camptothecin (screen for TDP1 inhibitors) | Potency, µM (top dose mostly 46.2 µM), without a hit: top-dose activity change, negative = growth inhibition, hits mostly inhibitors | hit rate 12% among 420,000 | chicken DT40 Tdp1-/-;hTDP1 cells + 20 nM CPT, ATP luminescence, 48 h | AID 686979; also: potency is read from the fitted curve at half-maximal effect; nearly all actives have a fitted effect of over 55% in size
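Chicken DT40 Tdp1-/- cells complemented with human TDP1, 400 cells/well, exposed to compounds plus 20 nM camptothecin for at least 48 h at 37 C; viability read as ATP content by CellTiter-Glo luminescence.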
DT40 TDP1 no CPT – qHTS for Inhibitors of human tyrosyl-DNA phosphodiesterase 1 (TDP1): qHTS in cells in absence of CPT; DT40 Tdp1-/- hTDP1 cells, no CPT, ATP luminescence, 48 h; Potency, µM (titrated, usually from 46.2 µM), inactives show top-dose activity change, negative = growth inhibition, usual class: inhibitors; hit rate 15% among 420,000; AID 686978, 2013; also: potency is read from the fitted curve at half-maximal effect; nearly all actives have a fitted effect of over 55% in size
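Compound effects on proliferation are scored in DT40 Tdp1-/-;hTDP1 cells in the absence of CPT. ATP levels (CellTiter-Glo luminescence) are recorded after a ≥48 hr, 37 °C incubation.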
Active calls of the source: *; i = inactive; u = inconclusive; x = no result shown; ! = not confirmed by another sample; [ ] = another dose, or the depositor's remark. Unless noted, calls follow the shape of the dose curve; as a rule, active = well fitted curve in the direction sought with a large enough effect; inconclusive = small, poorly fitted or top-dose-only effect, or another doubt; inactive = no such curve, though single readings can be large; an effect the other way counts as inactive or inconclusive. Unless noted, % is scaled to controls: 0 for no effect and ±100 for the full control effect.

SMILES | HT1080-NT tox | HT1080 IDH1KD tx | IL1B secr inh | DT40 TDP1 CPT | DT40 TDP1 no CPT
Cc1nnc(NC(=O)CSCc2cc(=O)c3ccccc3[nH]2)s1 | x | x | x | -2.7% | -1.0%
C/C(N)=C(/C#N)C(=O)CSc1nnc(NC(C)C)s1 | -6.8% | -0.6% | -28.0 | -17.5% | -2.0%
CC(=O)Nc1ccc(Cl)c(C(N)=O)c1 | 23.9% | -0.8% | 0.0 | -21.3% | 1.7%
CCOC(=O)N1CCN(Cc2nc(N)nc(Nc3ccc(OCC)cc3)n2)CC1 | 0.1%[9.24 µM] | 5.9% | -7.7 | -22.0% | -17.2%
CSc1ccccc1OCc1cc(C(=O)N(C)CCn2nc(C)cc2C)no1 | 13.9% | -6.8% | 19.5 | 14.6µM* | 20.6µM*
O=[N+]([O-])c1ccc(-n2cnc3ccccc32)c([N+](=O)[O-])c1 | -3.8% | -1.3% | 25.8 | u | u
O=C(O)c1ccccc1C(=O)Nc1ccc(Br)c(C(F)(F)F)c1 | -2.8% | 3.1% | 0.5 | -4.8% | -1.4%
O=C(Nc1cc(-c2ccccc2F)nn1-c1ccccc1)c1ccccc1Br | x | x | x | 18.4µM* | 20.6µM*
COc1ccc(Nc2cc(C(=O)NCCCN(C)Cc3ccccc3)c3ccccc3n2)c(OC)c1 | x | x | x | 14.6µM* | 13µM*
CN1CCN(C(=O)CSc2ccc(Cl)cc2)CC1 | 9.0% | 2.3% | -15.2 | 8.7% | 3.2%
O=C(CSc1nnc(SCc2ccccc2)s1)N/N=C/C=C/c1ccccc1[N+](=O)[O-] | 9.2% | 16.4% | -1.5 | u | 16.4µM*
CC1CCc2sc(C(=O)OCC(=O)NCc3ccccc3)cc2C1 (centres undefined) | u | u | 7.9 | 20.6µM* | 18.4µM*
O=c1[nH]c(COc2ccc(Br)cc2Cl)nc2ccccc12 | 4.2% | -6.3% | 34.8 | 20.6µM* | u
O=C(Nc1ccc(S(=O)(=O)N2CCOCC2)cc1)c1ccc(Br)o1 | -1.0% | 1.6% | -17.1 | u | -17.3%
Cc1ccc(-c2csc(NC(=O)CSc3nnc4c(n3)[nH]c3ccccc34)n2)cc1 | 18.4µM* | 20.6µM* | -5.0 | 13µM* | 5.8µM*
Cc1cc(C)c(S(=O)(=O)c2ccccc2C)c(OCCN(C)C)n1 | 1.9% | 3.9% | 8.5 | 28.7% | -2.7%
CCC(C(=O)O)n1ccc2cc(S(=O)(=O)N3CCCCC3)ccc21 (centres undefined) | x | x | x | -3.5% | -8.6%
CC(C)CN(C(=O)COC(=O)c1ccc2c(c1)OCO2)c1c(N)n(Cc2ccccc2)c(=O)[nH]c1=O | -5.5% | -4.8% | -55.0* | -16.9% | -18.8%
CS(=O)(=O)N1CCN(c2nnc(-c3ccccc3)c3ccccc23)CC1 | -0.1% | -8.5% | -60.5* | -14.9% | -23.1%
CCOC(=O)C1CCCN(Cc2nc(N)nc(Nc3ccc(OC)cc3)n2)C1 (centres undefined) | -11.7% | -2.6% | 12.6 | 29.1µM* | u
CCc1ccc(OCC(=O)Nc2ccc3c(c2)c2ccccc2n3CC)cc1 | x | x | x | u | -27.4%
CCOC(=O)C(CC)n1nc(C)n2c(cc3sccc32)c1=O (centres undefined) | 14.8% | -5.6% | 18.4 | 11.6µM* | 11.6µM*
Cc1ccc(CNC(=O)C2CC3Cn4c(nc5cc6ccccc6cc54)C3N2C)o1 (centres undefined) | 2.1% | -2.9% | 19.3 | 18.4µM* | u
COc1ccccc1C1CCN(c2ccc(CO)cc2[N+](=O)[O-])CC1 | -25.4% | -26.5% | -18.1 | u | 16.4µM*
CCOc1ccc2oc(=O)cc(CN3CCN(Cc4ccccc4)CC3)c2c1 | u | 12.5% | 1.2 | u | 23.1µM*
SMILES | HT1080-NT tox | HT1080 IDH1KD tx | IL1B secr inh | DT40 TDP1 CPT | DT40 TDP1 no CPT
CC(C)Cc1nnc(NC(=O)CN2C(=O)NC3(CC(C)CC(C)(C)C3)C2=O)s1 (centres undefined) | 11.5% | 6.6% | -12.7 | u | u
CCN(C(=O)c1cc2c(C)nc3ccccc3c2o1)c1cc(Cl)ccc1OC | u | u | -7.2 | 5.17µM* | 4.61µM*
Cc1nn(Cc2c(F)c(F)c(F)c(F)c2F)c(C)c1NC(=O)c1nn(C)cc1Br | 7.7% | 2.4% | u | u | -16.5%
O=C(Nc1ccc(F)c(Cl)c1)C1Cc2c(-c3ccc(Cl)cc3)ccnc2O1 (centres undefined) | u | u | -15.7 | 16.4µM* | u
COc1cccc(NC(=O)C(c2ccccc2)N2CCCCC2)c1 (centres undefined) | -7.1% | 0.7% | 0.0 | -27.8% | u
O=S(=O)(c1ccc(SCCOc2ccc(Cl)cc2)nc1)N1CCCC1 | -2.0%[9.24 µM] | -12.7% | u | u | u
CCc1cccc(N(C)C(N)=Nc2cccc3ccccc23)c1 | u | 17.2% | 14.7 | 10.6µM*! | 15µM*!
Cc1ccc(NC(=O)Cn2nnc(-c3ccccc3NC(=O)c3cccs3)n2)cc1 | 1.16µM* | 1.16µM* | 9.4 | 0.651µM* | 0.82µM*
CCN(CC)C(=O)c1sc(NC(=O)c2ccc(C)c([N+](=O)[O-])c2)c(C#N)c1C | -14.4% | -13.4% | 8.1 | u | 20.6µM*
COc1cccc(CC(=O)Nc2ncc(C)s2)c1 | -8.5% | -17.6% | -17.0 | 8.2µM* | 14.6µM*
COc1ccccc1NC(=O)c1cc2c(CO)cnc(C)c2oc1=Nc1cc(OC)c(OC)c(OC)c1 | -25.4% | -7.1% | 56.7 | 1.4% | -11.2%
O=C(/C=C/c1ccc(Cl)cc1Cl)Nc1ccc(CN2CCOCC2)cc1 | u | u | 0.0 | u | u
COCCNC(=O)c1ccc2c(c1)N(Cc1ccc(C(F)(F)F)cc1)C(=O)c1ccccc1S2 | x | x | x | 16.4µM* | u
O=C(NCCc1ccccc1)C1Cc2c(-c3ccc(Cl)cc3)ccnc2O1 (centres undefined) | -12.3% | -21.9% | 22.5 | u | u
Cc1ccc(N2CCN(C(=O)NCc3noc4ccccc34)CC2C)cc1 (centres undefined) | x | x | x | 20.6µM* | u
CC1CN(S(=O)(=O)c2cccc(C(=O)Nc3ccc(S(=O)(=O)Nc4ncccn4)cc3)c2)CC(C)O1 (centres undefined) | 22.8% | 13.2% | 2.5 | -5.7% | -7.9%
N=c1c2c(n(Cc3ccc(Cl)c(Cl)c3)c3c1CCC3)CCCC2 | 23.1µM* | 18.4µM* | -72.3* | 2.91µM* | 2.59µM*
O=C(Cn1nnc(-c2ccccc2NC(=O)c2ccccc2)n1)Nc1ccc2c(c1)OCCO2 | -26.4% | -13.5% | -10.2 | u | -25.3%
Cc1c(Cl)cccc1NC(=O)CC(c1ccc(F)cc1)N1Cc2ccccc2C1=O (centres undefined) | x | x | x | 23.1µM* | 20.6µM*
CC1(C2CC2)NC(=O)N(CC(=O)N2CCN(c3ccccc3Cl)CC2)C1=O (centres undefined) | -6.6% | -1.8% | -17.0 | -28.9% | u

Screening results from PubChem.
